Active and inactive are the calls of the source. The calls were made as follows: active = hit-call score of the fitted dose curve at least 0.9, where 1 is the maximum; inactive = score below 0.9.

Read-out in this assay: Vascular endothelial growth factor receptor 2 (Homo sapiens) (UniProt P35968)
The assay is described as follows: BSK_4H_VEGFRII: BioMAP Diversity Plus: 4H Assay for Vascular endothelial growth factor receptor 2 (VEGFR2) Biomarker Activity (AID 2283031). As to conditions: primary human endothelial cells (HUVEC); actives raise or lower the signal. The protocol: BSK_4H is a cell-based, multiplexed-readout assay that uses umbilical vein endothelium, a human vascular primary cell, with measurements taken at 24 hours after chemical dosing in a 96-well plate.BSK_4H_VEGFRII is an assay component measured in the BSK_4H assay. It measures VEGFRII antibody related to regulation of gene expression using ELISA technology.Data from the assay component BSK_4H_VEGFRII was analyzed into 1 assay endpoint. This assay endpoint, BSK_4H_VEGFRII, was analyzed with bidirectional fitting relative to DMSO as the negative control and baseline of activity. Using a type of binding reporter, gain or loss-of-signal activity can be used to understand changes in the signaling as they relate to the gene KDR. Furthermore, this assay endpoint can be referred to as a primary readout, because this assay has produced multiple assay endpoints where this one serves a signaling function. To generalize the intended target to other relatable targets, this assay endpoint is annotated to the kinase intended target family, where the subfamily is receptor tyrosine kinase.
The levels of cell surface (or secreted, indicated by the prefix "s") biomarker endpoints were measured by ELISA. Overt cytotoxicity to cells in confluent adherent cultures (all systems other than the BT system) was assessed by measuring total protein levels using sulforhodamine B (SRB) staining in parallel cultures at the time of biomarker measurements, indicated as SRB endpoints. For proliferation assays for adherent cell types, individual cell types are cultured at sub-confluence and relative cell numbers quantified by SRB staining at time points optimized for each system (48 h: 3C and CASM3C systems; 72 h: BT and HDF3CGF systems; 96 h: SAg system). SRB was performed by staining cells with 0.1% SRB after fixation with 10% TCA and reading wells at 560 nm.Viability and proliferation of PBMC (T cells) was quantified by Alamar Blue reduction for the SAg and BT systems. For PBMC viability (referred to as PBMC Cytotoxicity within the assay endpoint names), cells were plated (75,000/well in a 96-well plate) and then chemical samples added for 1 h before addition of activators, SEB and TSST-1 (20 ng/mL final concentration each). Cells were incubated for 90 h. Then, Alamar Blue (20 uL/well) (Invitrogen, Cat DAL1100) was added for 6 h, and the plates were read with a fluorescence microplate reader at 546/580 nm (excitation/emission). For PBMC proliferation, cells were plated and activated as above but incubated for only 16 h prior to addition of Alamar Blue. Plates were read after 6 h.
As for `c1ccc2n[nH]nc2c1`, the outcome was inactive.
Same read-out and setting: the value for `c1ccc(C[n+]2cccc3ccccc32)cc1` was “inactive”.
As for `CCCCOC(=O)CC(CC(=O)OCCCC)(OC(C)=O)C(=O)OCCCC`, the outcome was inactive.
`O=c1c(-c2ccc(O)cc2)coc2cc(O)cc(O)c12`: the outcome was inactive.
Take `O=C(Nc1ccc(Cl)cc1)Nc1ccc(Cl)c(Cl)c1`: the AC50 (usually the midpoint of the concentration-response curve, whichever way the signal moves) is 2.19 µM (active).
Same read-out and setting: the result for `CC(C)(C)c1csc(-c2cc3cc(OCc4ccccc4CC(=O)O)ccc3o2)n1` reads 9.41 µM (active).
For the compound `CC(C)(C)c1cc(/C=C2\SC(N)=NC2=O)cc(C(C)(C)C)c1O`, the half-maximal activity concentration (AC50) is 27.4 µM (active).
`CCCOC(=O)c1cc(O)c(O)c(O)c1`: the result was inactive.
In the case of `O=C(O)Cc1cc(I)c(Oc2ccc(O)c(I)c2)c(I)c1`, the result was inactive.
Consider `CC(C)(c1cc(Br)c(O)c(Br)c1)c1cc(Br)c(O)c(Br)c1`, for which the result was inactive.
As to `CCCCCCCCCC(=O)O`, the result was inactive.
Take `Cc1cc2c(cc1C(F)(F)F)N(C(=O)Nc1ccc(Oc3cccnc3C)nc1)CC2`: the result was inactive.
The same measure, in the same setting: the result for `CC/C(=C(/CC)c1ccc(O)cc1)c1ccc(O)cc1` reads “inactive”; that for `CCN(Cc1cccc(S(=O)(=O)O)c1)c1ccc(C(=C2C=CC(=[N+](CC)Cc3cccc(S(=O)(=O)O)c3)C=C2)c2ccccc2S(=O)(=O)[O-])cc1`, “inactive”; that for `O=C1CCC(C2CCCCC2)CC1`, “inactive”.
Take `Cc1cc(F)ccc1-c1cc(N2CC[C@@H](O)[C@H]2CO)ncc1N(C)C(=O)C(C)(C)c1cc(C(F)(F)F)cc(C(F)(F)F)c1`: the AC50 is 7.98 µM (active).
Turning to `Cc1ccc(C(C)C)cc1`, the outcome was inactive.
Turning to `c1ccc2ccccc2c1`, the outcome was inactive.
Still for that read-out and setting: the result for `O=C(O)Cn1c(=O)n(Cc2ccc(Br)cc2F)c(=O)c2ccc(Cl)cc21` reads “inactive”; that for `CC[C@H](NC(=O)c1cc(F)ccc1NS(=O)(=O)c1cccc2cccnc12)c1ccccc1`, “inactive”.
In the case of `CCN(Cc1cccnc1)C(=O)c1cccc(Cl)c1[C@]1(C)C(=O)N(Cc2ccc(OC)cc2OC)c2ccc(Cl)cc21`, the AC50 is 6.81 µM (active).
Regarding `CCCCCCCC[Si](OCC)(OCC)OCC`, the result was inactive.
For `CCCCCc1ccc(N)cc1`, the outcome was inactive.
On to `CCOC(=O)O[C@H](C)OC(=O)c1ccc2c(c1)cc(C(=O)NC1CCN(C(C)C)CC1)n2Cc1cc(-c2ccc(Cl)s2)on1`, for which the half-maximal activity concentration (AC50) was 5.06 µM (active).
With `C[C@]12CC[C@@H]3c4ccc(O)cc4CC[C@H]3[C@@H]1CC[C@H]2O`, the outcome was inactive.
Consider `NC(=O)c1nc(-c2cccc(-c3cc(F)ccc3OCC(F)(F)C(F)(F)F)c2)n[nH]1`, for which the outcome was inactive.
On to `O=C=NCCCCCCN=C=O`, for which the outcome was inactive.
For `O=c1ccc2ccccc2o1`, the outcome was inactive.
For the compound `CCCC(=O)OCCC(C)C`, the result was inactive.
For the compound `CCCCCCCCOC(=O)c1cc(O)c(O)c(O)c1`, the outcome was inactive.
Same read-out and setting: the result for `CC1(C)NC(=O)N(c2ccc([N+](=O)[O-])c(C(F)(F)F)c2)C1=O` reads “inactive”.
The same measure, in the same setting: the result for `Oc1ccc2ccccc2c1` reads “inactive”; that for `CN(C[C@@H](CC[N+]12CCC(C3CCCCC3)(CC1)CC2)c1ccc(Cl)c(Cl)c1)C(=O)c1cc(C(F)(F)F)cc(C(F)(F)F)c1`, “inactive”.
As to `Cc1oc2c(NC(=O)c3c(Cl)cccc3Cl)cccc2c1C(C)(C)O`, the result was inactive.
Turning to `CN(C)C(=O)C1(N2CCCCC2)CCN(CC[C@@]2(c3ccc(Cl)c(Cl)c3)CN(C(=O)c3ccccc3)CCO2)CC1`, the result was inactive.
The same measure, in the same setting: the result for `Cc1c2ccccc2c(C)c2c1ccc1ccccc12` reads “inactive”.
On to `CC(C)(O)c1ccc(CNC(=O)c2cccnc2Oc2ccc3nonc3c2)cc1`, for which the outcome was inactive.
Still for that read-out and setting: the result for `Clc1ccccc1C(c1ccccc1)(c1ccccc1)n1ccnc1` reads “inactive”; that for `O=C(OCCCCCCOC(=O)c1ccccc1)c1ccccc1`, “inactive”; that for `O=C1c2ccccc2C(=O)N1CCc1noc(-c2ccc(CN3CCCCCC3)s2)n1`, “inactive”.

For the origin of these results see PubChem BioAssay (EPA / NIEHS).
